Data from the supplement of paper PMC11732987, “Enantioselective OTUD7B fragment discovery through chemoproteomics screening and high-throughput optimisation” (Communications Chemistry, 2025).

What was measured:
Assay in all cases: log2 ratio of Biotin-Ahx-Ub-VS probe labelling (fragment/DMSO); higher = less target engagement (more negative = stronger competition), active = hit call of the paper (q ≤ 0.05, log2 ratio ≤ -1)
Settings in all cases: compound concentration: 200 uM; treatment time: 3 h
ALG13 = molecular target: T1, ALG13 (UniProt Q9NP73)
T1 sequence (whole entry): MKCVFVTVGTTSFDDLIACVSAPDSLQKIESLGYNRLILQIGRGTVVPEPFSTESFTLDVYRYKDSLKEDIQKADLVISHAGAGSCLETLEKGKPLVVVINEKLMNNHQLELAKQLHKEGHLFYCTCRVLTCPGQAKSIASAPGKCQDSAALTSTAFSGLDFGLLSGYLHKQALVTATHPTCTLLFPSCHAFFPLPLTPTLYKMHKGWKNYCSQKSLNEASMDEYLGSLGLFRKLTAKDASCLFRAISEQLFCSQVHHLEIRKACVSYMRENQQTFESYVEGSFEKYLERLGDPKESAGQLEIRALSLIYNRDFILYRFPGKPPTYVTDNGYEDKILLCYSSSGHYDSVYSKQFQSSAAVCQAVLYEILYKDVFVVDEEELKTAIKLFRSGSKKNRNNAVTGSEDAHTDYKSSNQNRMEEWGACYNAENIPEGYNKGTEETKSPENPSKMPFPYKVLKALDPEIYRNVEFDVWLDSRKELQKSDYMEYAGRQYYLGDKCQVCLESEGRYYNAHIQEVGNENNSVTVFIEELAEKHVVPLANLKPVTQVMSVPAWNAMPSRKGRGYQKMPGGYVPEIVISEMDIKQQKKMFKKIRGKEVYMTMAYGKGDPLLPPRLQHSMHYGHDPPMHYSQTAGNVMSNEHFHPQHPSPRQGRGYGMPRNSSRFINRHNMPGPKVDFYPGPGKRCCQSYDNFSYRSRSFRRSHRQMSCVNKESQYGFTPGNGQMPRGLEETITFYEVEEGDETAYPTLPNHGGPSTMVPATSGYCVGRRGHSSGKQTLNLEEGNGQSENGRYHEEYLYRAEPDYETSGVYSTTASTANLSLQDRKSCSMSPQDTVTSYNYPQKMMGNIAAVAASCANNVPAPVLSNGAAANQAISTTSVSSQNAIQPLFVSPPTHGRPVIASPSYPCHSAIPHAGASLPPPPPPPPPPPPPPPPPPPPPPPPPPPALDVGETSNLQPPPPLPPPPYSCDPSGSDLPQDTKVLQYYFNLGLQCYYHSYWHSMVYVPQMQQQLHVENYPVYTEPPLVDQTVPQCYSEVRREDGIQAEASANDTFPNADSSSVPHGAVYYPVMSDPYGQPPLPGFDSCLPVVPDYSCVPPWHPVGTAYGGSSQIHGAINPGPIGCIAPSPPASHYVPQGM
Method in brief: (§1)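 Fragment (200 µM) or vehicle was incubated for 3 h with triplicate HEK293T lysate samples of 495 µg, which were then treated with Biotin-Ahx-Ub-VS at 0.5 µM final for 1 h. Labelled DUBs were enriched on NeutrAvidin, digested with LysC and trypsin, and analysed by diaPASEF LC-MS/MS. Values are average log2 fragment/vehicle ratios from an unpaired t-test on global-median-normalised Spectronaut label-free quantities, using proteins with ≥2 unique peptides.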

ATXN3 = ATXN3 (UniProt P54252)
Sequence of ATXN3 (P54252 whole entry): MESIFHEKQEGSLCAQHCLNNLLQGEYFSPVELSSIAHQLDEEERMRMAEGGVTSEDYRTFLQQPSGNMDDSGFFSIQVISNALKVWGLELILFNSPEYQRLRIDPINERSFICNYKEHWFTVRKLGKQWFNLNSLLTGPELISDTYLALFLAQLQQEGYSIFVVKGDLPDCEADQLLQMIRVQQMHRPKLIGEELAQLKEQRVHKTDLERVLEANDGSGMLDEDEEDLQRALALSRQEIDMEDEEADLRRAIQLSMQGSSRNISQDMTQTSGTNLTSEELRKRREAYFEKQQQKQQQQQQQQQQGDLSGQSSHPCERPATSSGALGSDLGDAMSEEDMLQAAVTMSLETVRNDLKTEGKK
Method in brief: as §1

BAP1 = molecular target: T2, BAP1 (UniProt Q92560)
T2 sequence (whole entry): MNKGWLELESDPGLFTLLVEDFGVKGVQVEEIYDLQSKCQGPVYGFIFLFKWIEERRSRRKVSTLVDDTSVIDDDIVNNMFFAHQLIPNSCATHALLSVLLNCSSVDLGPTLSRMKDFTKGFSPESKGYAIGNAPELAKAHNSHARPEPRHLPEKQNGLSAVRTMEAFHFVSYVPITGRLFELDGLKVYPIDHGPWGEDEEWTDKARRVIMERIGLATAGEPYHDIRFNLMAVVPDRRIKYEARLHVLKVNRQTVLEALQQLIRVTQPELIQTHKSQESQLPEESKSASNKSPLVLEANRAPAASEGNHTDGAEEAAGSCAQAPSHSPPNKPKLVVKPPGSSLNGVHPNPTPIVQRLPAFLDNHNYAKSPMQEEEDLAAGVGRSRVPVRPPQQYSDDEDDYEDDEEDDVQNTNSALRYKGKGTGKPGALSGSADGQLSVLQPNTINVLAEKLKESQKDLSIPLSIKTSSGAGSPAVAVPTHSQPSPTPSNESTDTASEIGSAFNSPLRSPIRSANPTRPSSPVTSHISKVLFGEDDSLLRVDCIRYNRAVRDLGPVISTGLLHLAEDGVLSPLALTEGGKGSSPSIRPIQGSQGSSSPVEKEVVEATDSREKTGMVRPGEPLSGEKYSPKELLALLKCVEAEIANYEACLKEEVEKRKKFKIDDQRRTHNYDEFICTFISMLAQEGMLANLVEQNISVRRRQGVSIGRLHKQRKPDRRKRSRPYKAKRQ
Method in brief: as §1

EIF3F = EIF3F (UniProt O00303)
Sequence of EIF3F (O00303 whole entry): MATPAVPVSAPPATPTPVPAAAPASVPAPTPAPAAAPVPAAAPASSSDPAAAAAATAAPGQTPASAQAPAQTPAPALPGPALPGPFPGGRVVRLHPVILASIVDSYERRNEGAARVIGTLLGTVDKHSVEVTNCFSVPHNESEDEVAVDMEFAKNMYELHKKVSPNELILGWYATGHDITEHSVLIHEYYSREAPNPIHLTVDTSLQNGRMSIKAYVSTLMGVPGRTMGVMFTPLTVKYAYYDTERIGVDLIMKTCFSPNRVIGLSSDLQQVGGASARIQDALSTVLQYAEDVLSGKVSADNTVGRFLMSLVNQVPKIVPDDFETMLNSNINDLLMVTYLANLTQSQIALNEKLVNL
Method in brief: as §1

EIF3H = EIF3H (UniProt O15372)
Sequence of EIF3H (O15372 whole entry): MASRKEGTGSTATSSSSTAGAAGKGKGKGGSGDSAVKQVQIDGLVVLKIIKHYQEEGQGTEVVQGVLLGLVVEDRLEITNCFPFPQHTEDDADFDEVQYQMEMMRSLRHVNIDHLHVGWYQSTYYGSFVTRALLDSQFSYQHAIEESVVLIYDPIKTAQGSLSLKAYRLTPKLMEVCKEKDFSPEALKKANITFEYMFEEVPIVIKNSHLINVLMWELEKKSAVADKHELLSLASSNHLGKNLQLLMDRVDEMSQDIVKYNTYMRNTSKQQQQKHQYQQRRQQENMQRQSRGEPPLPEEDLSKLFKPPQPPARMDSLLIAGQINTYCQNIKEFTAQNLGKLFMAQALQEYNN
Method in brief: as §1

FAM105A = molecular target: T3, FAM105A (UniProt Q9NUU6)
T3 sequence (whole entry): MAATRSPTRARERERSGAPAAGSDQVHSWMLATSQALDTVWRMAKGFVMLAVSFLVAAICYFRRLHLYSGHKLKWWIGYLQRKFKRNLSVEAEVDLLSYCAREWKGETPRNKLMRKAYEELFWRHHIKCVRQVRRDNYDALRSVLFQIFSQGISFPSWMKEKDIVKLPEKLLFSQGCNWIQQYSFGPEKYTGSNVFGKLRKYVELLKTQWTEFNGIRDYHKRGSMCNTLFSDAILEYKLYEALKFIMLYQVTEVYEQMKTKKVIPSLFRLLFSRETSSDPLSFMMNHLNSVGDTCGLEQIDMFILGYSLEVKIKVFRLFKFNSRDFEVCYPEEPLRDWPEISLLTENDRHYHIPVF
Method in brief: as §1

OTUB1 = OTUB1 (UniProt Q96FW1)
Sequence of OTUB1 (Q96FW1 whole entry): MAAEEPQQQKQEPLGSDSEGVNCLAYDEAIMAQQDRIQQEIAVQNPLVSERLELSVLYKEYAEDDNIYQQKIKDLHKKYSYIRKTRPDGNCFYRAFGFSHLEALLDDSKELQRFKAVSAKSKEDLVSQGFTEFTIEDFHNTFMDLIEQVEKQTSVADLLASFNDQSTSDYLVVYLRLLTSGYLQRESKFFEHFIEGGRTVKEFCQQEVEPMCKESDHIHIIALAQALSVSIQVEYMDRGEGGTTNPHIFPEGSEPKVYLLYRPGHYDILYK
Method in brief: as §1

OTUD4 = molecular target: T4, OTUD4 (UniProt Q01804)
T4 sequence (whole entry): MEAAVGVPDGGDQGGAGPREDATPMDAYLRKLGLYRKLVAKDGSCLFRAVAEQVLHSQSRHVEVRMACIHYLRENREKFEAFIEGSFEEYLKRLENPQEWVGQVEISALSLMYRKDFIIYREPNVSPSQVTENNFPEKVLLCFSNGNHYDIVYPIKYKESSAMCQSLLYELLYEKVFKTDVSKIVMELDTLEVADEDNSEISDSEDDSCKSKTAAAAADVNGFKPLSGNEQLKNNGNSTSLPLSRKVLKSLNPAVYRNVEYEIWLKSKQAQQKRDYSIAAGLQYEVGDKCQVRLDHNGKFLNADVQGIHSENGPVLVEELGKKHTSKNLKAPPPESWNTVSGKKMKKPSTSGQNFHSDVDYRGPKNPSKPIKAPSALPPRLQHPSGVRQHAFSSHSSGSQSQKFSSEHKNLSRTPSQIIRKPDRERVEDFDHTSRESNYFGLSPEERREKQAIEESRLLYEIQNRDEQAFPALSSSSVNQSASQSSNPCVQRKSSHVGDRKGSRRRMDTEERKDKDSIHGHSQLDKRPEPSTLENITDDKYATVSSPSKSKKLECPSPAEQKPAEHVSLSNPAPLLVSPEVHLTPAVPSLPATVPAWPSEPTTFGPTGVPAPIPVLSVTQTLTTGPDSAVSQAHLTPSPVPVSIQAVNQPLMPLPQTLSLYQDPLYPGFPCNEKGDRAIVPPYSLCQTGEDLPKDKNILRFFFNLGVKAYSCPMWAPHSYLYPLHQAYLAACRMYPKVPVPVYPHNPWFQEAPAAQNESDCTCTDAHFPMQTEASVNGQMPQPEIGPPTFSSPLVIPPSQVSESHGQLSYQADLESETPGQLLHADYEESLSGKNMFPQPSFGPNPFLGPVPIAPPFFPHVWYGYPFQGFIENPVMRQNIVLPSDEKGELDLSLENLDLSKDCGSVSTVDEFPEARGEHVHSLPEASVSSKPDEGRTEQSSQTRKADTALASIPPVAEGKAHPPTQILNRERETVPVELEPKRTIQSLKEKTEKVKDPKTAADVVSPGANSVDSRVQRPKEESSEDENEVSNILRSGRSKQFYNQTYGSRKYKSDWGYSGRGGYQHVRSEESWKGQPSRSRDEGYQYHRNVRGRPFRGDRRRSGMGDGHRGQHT
Method in brief: as §1

OTUD5 = molecular target: T5, OTUD5 (UniProt Q96G74)
T5 sequence (whole entry): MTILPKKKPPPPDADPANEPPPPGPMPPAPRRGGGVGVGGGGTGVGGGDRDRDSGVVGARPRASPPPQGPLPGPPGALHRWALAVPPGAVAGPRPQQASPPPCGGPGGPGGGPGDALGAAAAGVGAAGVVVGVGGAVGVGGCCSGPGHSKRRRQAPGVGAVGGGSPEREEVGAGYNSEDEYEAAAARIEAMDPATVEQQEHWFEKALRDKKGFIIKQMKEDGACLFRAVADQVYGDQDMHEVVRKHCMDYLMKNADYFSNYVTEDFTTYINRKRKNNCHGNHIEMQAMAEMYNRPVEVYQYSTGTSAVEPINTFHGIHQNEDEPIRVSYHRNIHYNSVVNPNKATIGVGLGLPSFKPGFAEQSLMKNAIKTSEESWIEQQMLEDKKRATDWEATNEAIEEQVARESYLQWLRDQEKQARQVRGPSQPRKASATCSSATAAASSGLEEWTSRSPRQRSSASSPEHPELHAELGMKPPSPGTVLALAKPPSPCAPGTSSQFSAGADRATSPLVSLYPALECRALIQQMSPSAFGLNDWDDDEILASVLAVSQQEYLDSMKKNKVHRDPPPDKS
Method in brief: as §1

Measured: log2 ratio of Biotin-Ahx-Ub-VS probe labelling

O=C(CCl)N1CCCC2CCCCC21 (centres undefined)
inactive: ALG13 -0.21 | ATXN3 -0.321 | BAP1 -0.281 | EIF3F -0.196 | EIF3H 0.299 | FAM105A 0.212 | OTUB1 0.0815 | OTUD4 -0.106 | OTUD5 -0.314
